40 molecules from PubChem BioAssay can be followed below.

The term inhibition denotes the change of the read-out against control, counted positive when it falls.

The structures appear in SMILES notation. Unmarked numbers belong to inactive results. No rule for the calls is given here.

For this assay, the target named is Pantothenate synthetase (Mycobacterium tuberculosis (strain ATCC 25618 / H37Rv)) (UniProt P9WIL5). Nature of the assay: Recombinant Mtb pantothenate synthetase (PanC) inhibitors, coupled enzyme, confirmatory (AID 375).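 Also: 0% = full reaction with vehicle and 100% = no enzyme background.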 Conditions: coupled enzyme assay; at 10 µM, stronger effect = higher value.
Pantothenate synthetase (Mycobacterium tuberculosis (strain ATCC 25618 / H37Rv)), sequence (P9WIL5 whole entry, looked up): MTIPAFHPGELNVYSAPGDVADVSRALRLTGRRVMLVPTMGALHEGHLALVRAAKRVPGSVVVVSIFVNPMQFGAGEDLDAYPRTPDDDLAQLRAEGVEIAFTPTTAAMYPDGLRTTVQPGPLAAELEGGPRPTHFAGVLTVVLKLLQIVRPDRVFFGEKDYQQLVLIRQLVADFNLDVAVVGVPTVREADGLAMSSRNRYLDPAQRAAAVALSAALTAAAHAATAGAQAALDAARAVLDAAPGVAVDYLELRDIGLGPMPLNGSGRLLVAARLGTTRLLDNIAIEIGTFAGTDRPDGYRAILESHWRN
With `Cc1occc1C(=O)Nc1ccc(S(=O)(=O)N2CCN(C)CC2)cc1`, the inhibition is 0%.
With `O=C(O)c1cccc(NC(=O)C23CC4CC(C2)CC(n2cnc(Cl)n2)(C4)C3)c1` the figure was 1%.
The same measure for `CN(C)C(CNc1nnnn1-c1ccccc1)c1ccco1` (stereo not given): 2%.
The same measure for `COc1cccc(Cn2c(OCC3CCCO3)nc3c2c(=O)n(C)c(=O)n3C)c1` (stereo not given): 3%; for `O=C(O)C1C2C=CC(O2)C1C(=O)NCc1ccc(Cl)cc1` (stereo not given): 13%.
For `CCOC(=O)N1CCN(C(=O)CN(Cc2ccccc2)S(=O)(=O)c2ccc(OC)c(C)c2)CC1`, the inhibition is 5%.
The same measure for `COC(=O)C1=C(C)NC2=C(C(=O)CCC2)C1c1coc2ccccc2c1=O` (stereo not given): 6%.
`Cc1c(C(=O)O)sc2nc3n(c(=O)c12)CCC(C)CC3` (stereo not given): the inhibition is 2%.
With `CC(C)(C)c1cc(CCC(=O)N2CCNCC2)c(C(C)(C)C)cc1O` the figure was 0%.
On to `CSc1nc(C)cc(OCC(=O)N2CCOCC2)n1`, for which the inhibition is 0%.
Turning to `O=C(Cn1c(=O)n(Cc2ccc3c(c2)OCO3)c(=O)c2ccccc21)N1CCCc2ccccc21`, the inhibition was 0%.
The same measure for `COc1cccc(C2C(C(=O)c3ccc(C)o3)=C(O)C(=O)N2CCCN(C)C)c1` (stereo not given): 0%.
With `COC(=O)c1ccc(CNC(=O)CSc2nc3sc(C)c(C)c3c(=O)n2C)o1` the figure was 0%; with `CC1=C(C(=O)OC2CCCCC2)C(c2ccc(C)o2)C2=C(CC(C)(C)CC2=O)N1` (stereo not given), 0%.
The same measure for `COc1ccc(OC)c(NC(=O)CCNS(=O)(=O)c2cccs2)c1`: 0%; for `CCOC(=O)Nc1ccc(NS(=O)(=O)c2ccc(C)cc2)cc1`: 0%.
For the molecule `CCOc1nc(-c2ccncc2)nc2ccccc12`, the inhibition is 0%.
The same measure for `O=C(O)c1ccc2c(c1)C(=O)N(c1ccc(Cl)cn1)C2=O`: 8%; for `CCC(C)(NC(=O)c1ccc(=O)[nH]c1)C(=O)NC1CCCC1` (stereo not given): 0%; for `Cc1cn2c(-c3ccc(Cl)cc3)nnc2s1`: 0%.
As to `COc1cccc(N(C(=O)c2ccco2)C(C(=O)NC2CCCC2)c2ccc(N(C)C)cc2)c1` (stereo not given), the inhibition is 0%.
With `CCOCCCNC(=O)C1CCC(=O)N1CCc1ccccc1` (stereo not given), the inhibition is 5%.
The same measure for `COc1cccc(Nc2cc(C)nc3ccccc23)c1`: 1%; for `CCN(CC)C(=O)C1CCN(CC2CC=CCC2)CC1` (stereo not given): 0%; for `COC(=O)c1ccc(CSc2nc3c(cnn3-c3ccc(C)c(C)c3)c(=O)[nH]2)o1`: 3%.
With `Nc1ccc(S(=O)(=O)Nc2ccccn2)cc1` the figure was 0%.
With `CC(=O)Nc1c(O)[nH]c2ccccc12` the figure was 0%.
Consider `CCOC(=O)C1=C(CC)Nc2ccccc2N=C1NC(=O)Cn1cnc2ccccc2c1=O`, for which the inhibition is 0%.
As to `COc1cccc(C2=NOC(C(=O)Nc3ccc(C(C)=O)cc3)C2)c1` (stereo not given), the inhibition is 0%.
For `Cc1ncoc1C(=O)Nc1ccccc1C(N)=O`, the inhibition is 0%.
With `CCn1c(COc2cccc3ccccc23)nnc1SCC(N)=O` the figure was 9%; with `CCCCC1C(=O)N(c2ccccc2)N(c2ccccc2)C1=O`, 0%.
With `CCOC(=O)C1CCN(c2nc3ccccc3nc2C(C#N)C(=O)OC(C)C)CC1` (stereo not given) the figure was 0%; with `CCOC(=O)CCCn1nc(C)n2c(cc3sccc32)c1=O`, 5%.
With `COc1ccc(OC)c(C(C)NC=O)c1` (stereo not given) the figure was 4%; with `CCc1nn2c(N3CCOCC3)cc(C)nc2c1-c1ccc(F)cc1`, 0%; with `CCOC(=O)N1CCN(C(=O)CCc2c(C)nc3c(c(C)nn3-c3ccc(C)c(C)c3)c2C)CC1`, 0%.
With `COc1ccc(C2=NOC(C(=O)NC3CCCCC3)C2)cc1OC` (stereo not given), the inhibition is 2%.
With `COc1ccccc1N(CC(=O)NCc1ccccc1)S(C)(=O)=O` the figure was 0%.
The same measure for `Cc1[nH]n2c(=O)cc(Cc3ccccc3)nc2c1C#N`: 0%.
